Our source for the growth inhibition values is PubChem BioAssay (NCI).

Structures are written as SMILES. About 79,000 compounds went through this panel and 15% of them were active in at least one assay; those are over-represented in the sample as a whole. Values without a mark were called inactive. The source made the active and inactive calls. No stated cut-off is given here; in the data, active means growth inhibition above about 70%; inactive means the rest.

This experiment can be described thus: NCI Yeast Anticancer Drug Screen. Data for the mec2-1 strain (AID 157). The note with it: S. cerevisiae mec2-1 strain, active compounds read high. On the procedure:
Growth inhibition of yeast strains with defined genetic alterations is measured as a screen for potential anti-cancer activity. Selected strains with alterations in DNA damage repair or cell cycle control were exposed to compounds and growth inhibition was measured relative to vehicle treated controls. The strain used in this assay is mec2-1

Where [1] appears, read: at 5.0 µM (retest, dose inferred, filed as 0.5).
Setting [2] is: at 50.0 µM (retest, dose inferred, filed as 5.0).

As to `Cc1nc(N)nn1C`, the growth inhibition is 0% under setting [1], -2% under setting [2] and 6.1% (at 50.0 µM).

Turning to `CC(NNC(=S)NCc1ccccc1)c1cc2ccccc2cn1` (configuration not stated), the growth inhibition reads like this: under setting [1], 9%; under setting [2], 93% (active); (at 50.0 µM) 80.8% (active).

Turning to `O=c1[nH]c2ccccc2c(O)c1/C=N/C(=S)NCCc1ccccc1`, the growth inhibition is 25% under setting [1], 22% under setting [2] and -21.8% (at 50.0 µM).

Take `C[Si](C)c1cccc(Cl)c1`: the growth inhibition is 0% under setting [1], 4% under setting [2] and 0.45% (at 50.0 µM).

Take `COc1ccccc1/C=C(\NC(=O)c1ccccc1)c1nc2ccccc2[nH]1`: the growth inhibition is 30% under setting [1], 98% (active) under setting [2] and 95% (active) (at 50.0 µM).

With `Cc1ccc(S(=O)(=O)OC(C=O)C(O)C(O)COC(c2ccccc2)(c2ccccc2)c2ccccc2)cc1` (configuration not stated), the growth inhibition by setting is: under setting [1], 98% (active); under setting [2], 98% (active); (at 50.0 µM) 84.5% (active).

Consider `CS(=O)(=O)c1ccc(C[N+]23CN4CN(CN(C4)C2)C3)cc1`, for which the growth inhibition was 0% under setting [1], 13% under setting [2] and 14.7% (at 50.0 µM).

Regarding `COC1CC(C)(NC(C)=O)C2OC(c3ccccc3)OCC2O1` (configuration not stated), the growth inhibition runs as follows: under setting [1], -11%; under setting [2], -15%; (at 50.0 µM) 81.2% (active).

As to `CC(=O)OCC1OC(N2CCc3cc([N+](=O)[O-])ccc32)C(OC(C)=O)C(OC(C)=O)C1OC(C)=O` (configuration not stated), the growth inhibition is -19% under setting [1], 20% under setting [2] and -1.35% (at 50.0 µM).

In the case of `Cc1ccc2c(n1)C(=O)C=CC2=O`, the growth inhibition under setting [1] is 5%, the growth inhibition under setting [2] was 94% (active) and the growth inhibition (at 50.0 µM) was 89.5% (active).

For the molecule `CSc1cccc(N2C(=O)C=CC2=O)c1`, the growth inhibition is 49% under setting [1], 48% under setting [2] and 93.4% (active) (at 50.0 µM).

Take `O=C1C(=O)N(c2ccc(Cl)c(Cl)c2)C(=O)C(=O)C1c1nc2ccccc2o1`: the growth inhibition runs as follows: under setting [1], 17%; under setting [2], 98% (active); (at 50.0 µM) 92.8% (active).

`CCC1CCCN1CCOC(=O)C(c1ccccc1)C1C=CCC1` (configuration not stated): the growth inhibition was 23% under setting [1], 58% under setting [2] and 33.9% (at 50.0 µM).

For `ON(Cc1ccccc1)C(=S)c1ccccc1`, the growth inhibition runs as follows: under setting [1], 19%; under setting [2], 99% (active); (at 50.0 µM) 92.8% (active).
